In the antibiotic and cytotoxicity screens of Wong et al. (2023):
About 3,300 (8.5%) of roughly 39,000 compounds were called active. This is one part of a sample in which actives are shown more often than they occur.

Each compound was assayed on HepG2 (assay: cytotoxicity call (relative viability < 0.9)). Conditions: 10 µM.

Structure (SMILES)	cytotoxicity call
C[C@@H]1CN([C@H](C)CO)C(=O)c2cc(NC(=O)C3CCCCC3)ccc2O[C@H]1CN(C)Cc1ccc(-c2ccccc2)cc1	inactive
C[C@H]1CCCCO[C@@H](CN(C)S(=O)(=O)c2ccc(F)cc2)[C@@H](C)CN([C@@H](C)CO)C(=O)c2cc(NC(=O)Nc3ccc(F)cc3)ccc2O1	inactive
C[C@H](CO)N1C[C@H](C)[C@H](CN(C)Cc2ccc(-c3ccccc3)cc2)Oc2ccc(NC(=O)Nc3ccc4c(c3)OCO4)cc2CC1=O	active
COc1ccc(CN(C)C[C@@H]2Oc3ccc(NC(=O)Nc4cccc5ccccc45)cc3C(=O)N([C@@H](C)CO)C[C@H]2C)cc1	inactive
C[C@H]1CN([C@@H](C)CO)C(=O)Cc2cc(NC(=O)C3CCCCC3)ccc2O[C@H]1CN(C)Cc1ccc(C(F)(F)F)cc1	inactive
Cc1ccc(C(C)C)c(O)c1	inactive
CNC(=O)[C@H]1Cc2ccccc2N1C(=O)COC	inactive
Fc1ccccc1-c1nc2ccn(Cc3ccc(-c4ccc(C(F)(F)F)cc4C(F)(F)F)nn3)cc-2n1	active
COc1ccc(S(=O)(=O)N(C)C[C@@H]2Oc3ncc(C#CC4(O)CCCC4)cc3C(=O)N([C@@H](C)CO)C[C@@H]2C)cc1	inactive
COc1ccc(S(=O)(=O)Nc2ccc3c(c2)C(=O)N([C@@H](C)CO)C[C@@H](C)[C@H](CN(C)Cc2ccc(C(F)(F)F)cc2)OCCCC[C@H](C)O3)cc1	active
CC(C)NC(=O)Nc1ccc2c(c1)CC(=O)N([C@@H](C)CO)C[C@H](C)[C@@H](CN(C)Cc1ccc(Oc3ccccc3)cc1)O2	inactive
c1ccc(CNc2ccc3c(ccc4c5ccccc5[nH]c34)n2)cc1	active
C[C@@H]1CCCCO[C@@H](CN(C)C(=O)Nc2cccc3ccccc23)[C@@H](C)CN([C@H](C)CO)C(=O)c2cc(NS(=O)(=O)c3cccs3)ccc2O1	inactive
CCOc1cc2ncc(C#N)c(Nc3ccc(OCc4ccccn4)c(Cl)c3)c2cc1NC(=O)/C=C/[C@H]1CCCN1C	active
O=C(C[C@H]1CC[C@@H]2[C@H](COC[C@H](O)CN2C(=O)c2ccc(F)cc2)O1)NCCCN1CCOCC1	inactive
Cn1cnc(S(=O)(=O)N[C@@H]2C=C[C@@H](CC(=O)NCC3CC3)O[C@H]2CO)c1	inactive
C[C@@H]1CCCCO[C@H](CN(C)C(=O)Nc2ccccc2)[C@H](C)CN([C@H](C)CO)C(=O)c2cc(NC(=O)NC3CCCCC3)ccc2O1	inactive
C[C@@H]1CCCCO[C@H](CN(C)C(=O)C2CCCCC2)[C@@H](C)CN([C@H](C)CO)C(=O)c2cc(NC(=O)c3ccccc3)ccc2O1	inactive
C[C@@H]1CCCCO[C@H](CN(C)S(=O)(=O)c2ccccc2)[C@H](C)CN([C@H](C)CO)C(=O)c2cc(NS(=O)(=O)c3ccc(Cl)cc3)ccc2O1	inactive
COc1ccc2c3c([nH]c2c1)[C@H](CO)N(C[C@]13CCN(CC1)CC1CCCCC1)C(=O)Nc1c(noc1C)C	inactive
COc1ccc(C#Cc2ccc3c(c2)O[C@H](CN(C)C(=O)CN2CCOCC2)[C@@H](C)CN([C@H](C)CO)S3(=O)=O)cc1	inactive

Structure (SMILES)	cytotoxicity call
C[C@@H]1CCCCO[C@H](CN(C)S(=O)(=O)c2ccc(Cl)cc2)[C@@H](C)CN([C@@H](C)CO)C(=O)c2cc(NC(=O)Cc3ccccc3)ccc2O1	inactive
CCNC(=O)C[C@@H]1CC[C@H](NC(=O)C2CCOCC2)[C@H](CO)O1	inactive
O=C(C[C@H]1CC[C@H]2[C@@H](COC[C@@H](O)CN2S(=O)(=O)c2ccccc2Cl)O1)NCCc1ccncc1	inactive
C[C@@H]1CN([C@H](C)CO)C(=O)Cc2cc(NC(=O)Cc3ccccc3)ccc2O[C@H]1CN(C)Cc1ccc(C(F)(F)F)cc1	inactive
COc1ccc(CN(C)C[C@@H]2Oc3ccc(NC(=O)CCCN(C)C)cc3C(=O)N([C@@H](C)CO)C[C@H]2C)cc1	inactive
COC(=O)C[C@@H]1CC[C@@H]2[C@H](COC[C@@H](O)CN2S(=O)(=O)c2cn(C)cn2)O1	inactive
C[C@H]1CN([C@@H](C)CO)C(=O)c2cccc(NC(=O)c3cnccn3)c2O[C@H]1CN(C)S(=O)(=O)c1ccc(Cl)cc1	inactive
CNC[C@@H]1OCCCC[C@@H](C)Oc2ccc(NS(=O)(=O)c3cn(C)cn3)cc2C(=O)N([C@@H](C)CO)C[C@@H]1C	inactive
C[C@@H]1CCCCO[C@@H](CN(C)S(=O)(=O)c2ccc(F)cc2)[C@H](C)CN([C@H](C)CO)C(=O)c2cc(NC(=O)CCC(F)(F)F)ccc2O1	inactive
COc1ccc(NC(=O)Nc2ccc3c(c2)[C@H]2C[C@H](CC(=O)NCc4ccncc4)O[C@@H](CO)[C@H]2O3)cc1	inactive
NCc1ccc(C(N)=O)cc1	inactive
NCc1cc(-c2ccccc2Cl)on1	inactive
Nc1ccn(C2OC(CO)C(O)C2O)c(=O)n1 (stereo not drawn)	inactive
Nc1cccc(C2=NCCN2)c1	inactive
CO[C@H]1CN(C)C(=O)c2cc(NS(=O)(=O)CC(F)(F)F)ccc2OC[C@H](C)N(C(=O)c2ccc3c(c2)OCO3)C[C@H]1C	inactive
C[C@H](CO)N1C[C@H](C)[C@H](CN(C)Cc2ccc(C(=O)Nc3ccccc3N)cc2)Oc2ccc(NC(=O)Nc3ccc(C(F)(F)F)cc3)cc2CC1=O	active
COCC(=O)N1C[C@@H](C)[C@H](OC)CN(C)C(=O)c2cc(NC(=O)c3ccc(F)cc3)ccc2OC[C@H]1C	inactive
O=c1ccn([C@H]2O[C@H](CO)[C@@H](O)[C@@H]2O)c(=S)[nH]1	active
C[C@@H]1CN([C@@H](C)CO)C(=O)c2cc(NC(=O)Nc3ccccc3)ccc2O[C@H]1CN(C)CC1CCCCC1	inactive
c1ccc(Cn2c(-c3ccc(OC[C@H](C4CCNCC4)n4c(-c5ccccc5)nc5ccccc54)cc3)nc3ccccc32)cc1	active
COCC#Cc1ccc2c(c1)O[C@H](CN(C)C(=O)c1ccccc1)[C@H](C)CN([C@@H](C)CO)S2(=O)=O	inactive

Structure (SMILES)	cytotoxicity call
CC(C)NC(=O)Nc1ccc2c(c1)C(=O)N([C@H](C)CO)C[C@@H](C)[C@H](CN(C)Cc1ccc(C(F)(F)F)cc1)OCCCC[C@H](C)O2	active
C[C@H]1CN([C@@H](C)CO)C(=O)c2cccc(NC(=O)Nc3ccc(C(F)(F)F)cc3)c2O[C@H]1CN(C)Cc1ccc(C(F)(F)F)cc1	inactive
COCC#Cc1ccc2c(c1)O[C@H](CN(C)C(=O)C1CCCCC1)[C@H](C)CN([C@@H](C)CO)S2(=O)=O	inactive
CCCC#Cc1cnc2c(c1)C(=O)N([C@@H](C)CO)C[C@H](C)[C@H](CN(C)S(=O)(=O)c1cccc(OC)c1)O2	inactive
C[C@@H]1CCCCO[C@@H](CN(C)C(=O)Nc2ccc(F)cc2)[C@@H](C)CN([C@@H](C)CO)C(=O)c2cc(NC(=O)C3CCCCC3)ccc2O1	inactive
NC(=O)c1cc2ccccc2nc1C(N)=O	inactive
COc1ccc(NC(=O)N(C)C[C@H]2Oc3c(NS(C)(=O)=O)cccc3C(=O)N([C@H](C)CO)C[C@H]2C)cc1	inactive
C[C@@H]1CN([C@@H](C)CO)S(=O)(=O)c2ccc(-c3ccc(C(=O)N(C)C)cc3)cc2O[C@H]1CN(C)C(=O)C1CC1	inactive
C[C@H](CO)N1C[C@H](C)[C@@H](CN(C)C(=O)Nc2ccc(F)cc2)OCCCC[C@H](C)Oc2ccc(NS(=O)(=O)c3ccc(Cl)cc3)cc2C1=O	inactive
O=C(C[C@@H]1C[C@@H]2c3cc(NC(=O)NC4CCCC4)ccc3O[C@@H]2[C@H](CO)O1)NCc1ccc2c(c1)OCO2	inactive
C[C@H](CO)N1C[C@H](C)[C@@H](CN(C)Cc2ccc(C(=O)O)cc2)Oc2c(NC(=O)C3CCOCC3)cccc2C1=O	inactive
Cc1ccc(S(=O)(=O)N2C[C@@H](O)COC[C@@H]3O[C@@H](CC(=O)N[C@@H]4CCN(Cc5ccccc5)C4)CC[C@H]32)cc1	inactive
CC(C)NC(=O)Nc1ccc2c(c1)C(=O)N([C@@H](C)CO)C[C@H](C)[C@@H](CN(C)C(=O)Nc1ccc(F)cc1)OCCCC[C@H](C)O2	inactive
COc1cccc(S(=O)(=O)N(C)C[C@@H]2Oc3cc(C#CCC(C)C)ccc3S(=O)(=O)N([C@@H](C)CO)C[C@@H]2C)c1	inactive
C[C@@H](Oc1ccccc1)c1ccn[nH]1	inactive
CCCNC(=O)c1cc2c(c(-c3cccc(-c4cccc(OC)c4)c3)n1)[C@H](CCO)N([S@@](=O)C(C)(C)C)C2	inactive
C[C@@H]1CN([C@H](C)CO)C(=O)Cc2cc(NS(=O)(=O)c3ccc(Cl)cc3)ccc2O[C@H]1CN(C)Cc1ccc(C(F)(F)F)cc1	active
C[C@@H]1CN([C@H](C)CO)C(=O)c2cccc(NC(=O)NC3CCCCC3)c2O[C@H]1CN(C)Cc1ccc(-c2ccccc2)cc1	inactive
COc1ccc(NC(=O)Nc2cccc3c2O[C@H](CN(C)Cc2ccc(Cl)c(Cl)c2)[C@@H](C)CN([C@@H](C)CO)C3=O)cc1	inactive
C[C@@H]1CN([C@@H](C)CO)C(=O)c2cc(NS(=O)(=O)c3ccccc3)ccc2O[C@H]1CN(C)Cc1ccc(Cl)c(Cl)c1	inactive
C[C@@H]1CN([C@H](C)CO)C(=O)c2cc(NC(=O)CCCCCC(=O)Nc3ccccc3N)ccc2O[C@H]1CN(C)Cc1ccc(-c2ccccc2)cc1	active
